Reference: PubChem BioAssay (NCI)
The panel holds about 83,000 compounds, 20% with a hit somewhere; the sample as a whole holds those more often.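 Interpretation: 100, growth as untreated; towards 0, rising growth inhibition; 0, no net growth; 0 to -100, cell death. Compounds scoring below 10 were considered active.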 Unmarked numbers belong to inactive results. Calls of active or inactive are those of the source.

Experiments:
Test in all cases: NCI-60 one-dose screen, 48 h (100 = growth as untreated, 0 = no growth, -100 = all killed)
Conditions in all cases: 10 µM unless noted
HCT-15 colon = test system: HCT-15 colon
HT29 colon = test system: HT29 colon
SNB-75 CNS = test system: SNB-75 CNS
SNB-19 CNS = test system: SNB-19 CNS
U251 CNS = test system: U251 CNS
PC-3 prostate = test system: PC-3 prostate
SK-MEL-5 melanoma = test system: SK-MEL-5 melanoma
UACC-62 melanoma = test system: UACC-62 melanoma
LOX IMVI melanoma = test system: LOX IMVI melanoma
SK-MEL-28 melanoma = test system: SK-MEL-28 melanoma

| SMILES | growth (HCT-15 colon) | growth (HT29 colon) | growth (SNB-75 CNS) | growth (SNB-19 CNS) | growth (U251 CNS) | growth (PC-3 prostate) | growth (SK-MEL-5 melanoma) | growth (UACC-62 melanoma) | growth (LOX IMVI melanoma) | growth (SK-MEL-28 melanoma) |
| --- | --- | --- | --- | --- | --- | --- | --- | --- | --- | --- |
| N[C@@H]1CCC[C@H]1NCCCCN1C(=O)c2cccc3cccc(c23)C1=O | 81.8% | 33.8% | 84.4% | 85.5% | 59% | 61.6% | 93.1% | 95.7% | 24.4% | 89.5% |
| CS(=O)(=O)c1ccc(-c2[nH]c3ccc(F)cc3c2/C=N/O)cc1 | 98.4% | 93.7% | 69.2% | 103% | 91.2% | 79.4% | 103% | 91.2% | 95.3% | 108% |
| CCc1c(C(=O)N[C@@H]2c3cc(Cl)ccc3CC[C@@H]2O)[nH]c(C)c1C(C)=O | 41.1% | 66.9% | 76.4% | 97.2% | 48.4% | 49.8% | 45% | 69.7% | 50.9% | 81.5% |
| N#Cc1c(N)n2c(nc1=Nc1ccc(Cl)cc1)sc1cc(Cl)ccc12 | 96.2% | 33.4% | 21.1% | 75.5% | 71% | 62.5% | 61.1% | 63.4% | 79.7% | 57.6% |
| COc1ccc(/C(C)=C(\c2ccc(Cl)cc2)c2ccc(OCCCN(C)C)cc2)cc1F | 7.7% (active) | 3.41% (active) | 70.6% | 67% | 38.5% | 59.2% | 84.1% | 45.7% | -74.1% (active) | 37.8% |
| CCNCCNc1cc(C2CCCC2)c(C#N)c2nc3ccccc3n12 | 26.8% | -9.9% (active) | -33.3% (active) | 36.8% | -19.1% (active) | 39.6% | -56.7% (active) | -81.4% (active) | -79% (active) | -63.8% (active) |
| C[C@H]1[C@H](C)CC[C@]2(C(=O)N3CCN(C)CC3)CC[C@]3(C)C(=CC[C@@H]4[C@@]5(C)C/C(=C/c6cccnc6)C(=O)C(C)(C)[C@@H]5CC[C@]43C)[C@H]12 | -79.8% (active) | -79.3% (active) | -9.56% (active) | -95.9% (active) | -96% (active) | -79.6% (active) | -97.6% (active) | -74.7% (active) | -97.1% (active) | -85.7% (active) |
| CN1CCN(C(=O)[C@@]2(C)CC[C@]3(C)CC[C@]4(C)C(=CC[C@@H]5[C@@]6(C)C/C(=C/c7ccncc7)C(=O)C(C)(C)[C@@H]6CC[C@]54C)[C@@H]3C2)CC1 | 30.2% | 10.9% | 62.7% | 62.7% | 32.6% | 23.8% | 39.3% | 37.8% | 28.5% | 48.7% |
| C[C@]12CCC(=O)C[C@H]1CC[C@@H]1[C@@H]2CC[C@@]2(C)[C@H]1CC[C@]2(O)C(=O)CO | 104% | 99.4% | 94.4% | 108% | 121% | 102% | 104% | 102% | – | 108% |
| COc1ccc(/C=C(\C#N)n2nnc3cc(F)c(F)cc32)c(OC)c1OC | 43.7% | 64.5% | 82% | 82.9% | 73.9% | 57.9% | 60.5% | 58.6% | – | 77.3% |
| C=C1c2c(C)nn(-c3ccc(O)cc3)c2N(C)C23C[C@@H]1C1(C)c4c(C)nn(-c5ccc(O)cc5)c4N(C)C(C)(C[C@H]12)C3 (stereo not given in full) | 11.1% | 17.5% | 64.2% | 48.7% | 33% | 12.8% | 11.4% | 32.7% | – | 42.6% |
| N#C/C=C(\c1ccc([N+](=O)[O-])cc1)n1nnc2cc(Cl)c(Cl)cc21 | -39.1% (active) | 3.93% (active) | 18.1% | 41.5% | 11.8% | -12.5% (active) | 38.5% | 3.91% (active) | -79.9% (active) | 43.2% |
| COc1cc2c(cc1OC)-c1ccc3cc4c(cc3c1N(CCCN1CCCCC1)C2)OCO4 | 47.5% | 25.4% | 51.3% | 42.6% | 42.1% | 29.3% | 44.9% | 59.2% | 32.5% | 80.4% |
| COc1cc2oc3cc(C)oc(=O)c3c2cc1OC | 91.9% | 91.5% | 103% | 86.8% | 102% | 98.4% | 95.1% | 90.9% | 103% | 115% |
| C[C@@H]1CC[C@@H]2[C@@H]1[C@H](OC(=O)c1ccc3ccccc3c1)[C@]1(C3CCCCC3)C[C@@H](OC(=O)CO)[C@@]2(C)O1 | 40.9% | 20.7% | 64.9% | 84.1% | 48.9% | 22.2% | 88.6% | 73.6% | – | 70.2% |
| COc1cc(/C=C2\C=C(c3ccccc3)N(CCc3ccccc3)C2=O)cc(OC)c1OC | 94.1% | 74.8% | -6.74% (active) | 65.4% | 52.5% | 76.2% | 57.7% | 56.1% | 58.2% | 84.1% |
| CNCCNc1nc2ccccc2c2c(=O)c3cc(F)ccc3oc12 | 49.1% | 24.5% | 56.8% | 57.9% | 50.2% | 46.9% | 73.3% | 85% | 44.6% | 84.5% |
| Cc1[nH]c(-c2nc3ccccc3[nH]2)c(C)c1C(=O)N1CCOCC1 | 95.5% | 98.3% | 87.8% | 88.7% | 100% | 98.8% | 98.8% | 90% | 97.4% | 105% |
| COc1ccc(-n2ncn(CCCCCCn3cnn(-c4ccc(OC)cc4)c3=O)c2=O)cc1 | 95.3% | 101% | 79.8% | 90.3% | 94.3% | 84.8% | 95.2% | 76.5% | – | 98% |
| CCCCOc1ccc(NC(=O)n2nc(N=NN(C)C)c3ccc(Cl)cc32)cc1 | 105% | 98.1% | 89.1% | 106% | 118% | 88.5% | 107% | 86.4% | – | 106% |
| CC/C=C/[C@@H]1C=C[C@@H]2CCC[C@H]2[C@@H]1CC[C@H](O)[C@H](C)N | -73.8% (active) | 2.11% (active) | 22.4% | -41.2% (active) | -79.7% (active) | 30.4% | -92.8% (active) | -42.1% (active) | -91.6% (active) | -87.1% (active) |
| Clc1ccc2c(NCCCN3CCN(c4nc(N5CCOCC5)nc5ccccc45)CC3)ccnc2c1 | -32.8% (active) | -19.2% (active) | 89.4% | 21.7% | -14.3% (active) | 37.5% | -96.8% (active) | -33.1% (active) | – | -85% (active) |
| Cc1c(C)c2c(c(C)c1NC(=O)/C=C\C(=O)O)CCC(C)(CCCC(C)CCCC(C)CCCC(C)C)O2 (stereo not given) | 2.82% (active) | 20.7% | 33.2% | 78.1% | 60.2% | 16.6% | -97.7% (active) | 22.8% | – | -10.6% (active) |
| Cc1cc(Cc2cc(C)cc(C(C)(C)C)c2O)c(O)c(C(C)(C)C)c1 | 21.4% | 25% | 69.3% | 48% | 32.5% | 33.9% | 48.3% | 47% | 47.5% | 80.3% |
| C=C1c2c(C)nn(-c3ccc(N)cc3)c2N(C)C23CC1C1(C)c4c(C)nn(-c5ccc(N)cc5)c4N(C)C(C)(CC12)C3 (stereo not given) | 38.5% | 61.7% | 109% | 80.7% | 79.1% | 53.1% | 52.9% | 77.1% | – | 85.1% |
| CC(=O)c1ccc2c(c1)CCN2 | 105% | 101% | 93.1% | 98.3% | 97.1% | 98.6% | 105% | 102% | – | 109% |
| CCOC(=O)C1=C(C)NC(SCc2nnc(-c3ccc(Cl)cc3)o2)=NC1c1ccc(Cl)cc1Cl (stereo not given) | 55.3% | 53.1% | 84.1% | 72.9% | 65.3% | 45.1% | 80.3% | 51.6% | 58.3% | 101% |
| COc1cc(C(=O)/C=C/c2c(C(F)(F)F)nc3ccccn23)cc(OC)c1OC | -44.2% (active) | -56.5% (active) | 1.22% (active) | 14.6% | -60.2% (active) | 7.45% (active) | -95.2% (active) | -75.6% (active) | -79.8% (active) | -65.2% (active) |
